# From PubChem BioAssay
# T cruzi growth-1: T. cruzi proliferation inhibition. inhibition, % at 8.34 µM. 77,000 tested, 5.9% active. AID 624255. T. cruzi beta-gal in NIH3T3, GalScreen luminescence, 90 h;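 active = mean inhibition above about 93%, with at least 55% of replicates each passing it, limit read from the data, passing the limit was not always enough; inconclusive = only one of those two conditions holds; inactive = neither condition holds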
# C diff HTS: inhibitors of Clostridium difficile growth; Clostridium difficile clinical isolate growth, OD600, 24 h; stronger effect = lower value; growth activity, negative = inhibition, % at 16 µg/mL (by protocol); 86,000 tested, 0.25% active; AID 1259249;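 active = mean growth activity at or below -80% and every replicate also at or below -80%; inconclusive = mean at or below -80% but some replicate above -80%; inactive = mean growth activity above -80%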;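 note: 0% = DMSO wells and -100% = levofloxacin 16 µg/mL wells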
# T cruzi growth-2: blocks T. cruzi growth in NIH3T3 host cells | shares compounds with T cruzi growth-1 | AID 651739 | 5,600 tested, 72% active | inhibition, % at 8.35 µM | T. cruzi beta-gal in NIH3T3, GalScreen luminescence, 90 h;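 active = mean replicate inhibition above about 95% and at least 55% of replicates individually reaching it, limit read from the data; inconclusive = only one of the two criteria is met; inactive = neither criterion is met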
# T cruzi growth-3: Trypanosoma cruzi proliferation inhibition; inhibition, % at 2.09 µM; AID 651740; shares compounds with T cruzi growth-1; 5,600 tested, 21% active; T. cruzi beta-gal in NIH3T3, GalScreen luminescence, 90 h;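 active = mean inhibition above about 95%, with at least 55% of replicates also reaching it, limit read from the data; inconclusive = meets just one of the two conditions; inactive = meets neither condition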;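 note: plate controls were neutral control median for no effect and positive control median for full effect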
# 3T3 cytotox: kills mouse NIH/3T3 fibroblasts | cytotoxicity (signal decrease), % at 8.35 µM | 5,600 tested, 14% active | NIH/3T3 viability, CellTiter-Glo ATP luminescence, 90 h | shares compounds with T cruzi growth-1;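 active = mean signal decrease across replicates above about 35% based on untreated-well scatter, with enough replicates individually passing, limit read from the data; inconclusive = no rule stated though some were filed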;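 note: 0% = median of neutral control wells and 100% = median of positive control wells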
# NIH3T3 tox 2: kills mouse NIH/3T3 fibroblasts. inhibition, % at 24.9 µM. AID 651744. shares compounds with T cruzi growth-1. 5,600 tested, 56% active. NIH/3T3 viability, CellTiter-Glo ATP luminescence, 90 h;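 active = mean loss of cell viability signal at or above a set limit, and enough replicates individually reaching it; inconclusive = meets only the mean limit or only the replicate share; inactive = meets neither condition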;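 note: 0% = median of neutral control wells and 100% = median of positive control wells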
# Starred values were filed as active, the others as inactive; u = inconclusive; x = not tested or not shown; ! = not active in a repeat. Many of the other results were omitted from the sample, so hits are more common in it than they were.
SMILES,T cruzi growth-1,C diff HTS,T cruzi growth-2,T cruzi growth-3,3T3 cytotox,NIH3T3 tox 2
C[C@H](CO)N1C[C@H](C)[C@H](CN(C)C(=O)Nc2ccccc2)Oc2ccc(NC(=O)CCC(F)(F)F)cc2C1=O,32.2,0.7,x,x,x,x
COc1ccc(S(=O)(=O)N(C)C[C@H]2Oc3cc(C#CC4CC4)ccc3S(=O)(=O)N([C@H](C)CO)C[C@H]2C)cc1,106.5*,-0.6,107.6*,92.5,23.5,58.9*
COc1cccc(NC(=O)N2[C@@H](CO)[C@@H](c3ccccc3)[C@@H]2CNCC(C)C)c1,70.1,-3.9,x,x,x,x
C[C@H]1CN([C@@H](C)CO)C(=O)c2cccc(NC(=O)c3ccc(-c4nccs4)cc3)c2O[C@@H]1CN(C)S(=O)(=O)c1ccc(Cl)cc1,19.9,1.9,x,x,x,x
Cc1ccc(S(=O)(=O)Nc2ccc3c(c2)C(=O)N([C@H](C)CO)C[C@@H](C)[C@H](CN(C)S(=O)(=O)c2ccc(Cl)cc2)OCCCC[C@@H](C)O3)cc1,54.8,-1.0,x,x,x,x
CCCC#Cc1cnc2c(c1)C(=O)N([C@@H](C)CO)C[C@H](C)[C@@H](CN(C)C(=O)Nc1c(C)noc1C)O2,14.9,4.3,x,x,x,x
C[C@@H]1CN([C@@H](C)CO)C(=O)Cc2cc(NC(=O)CCCCCC(=O)Nc3ccccc3N)ccc2O[C@H]1CN(C)S(C)(=O)=O,9.6,-2.3,x,x,x,x
C[C@H]1CN([C@@H](C)CO)S(=O)(=O)c2ccc(C3=CCCCC3)cc2O[C@H]1CN(C)Cc1cncnc1,77.8,4.8,x,x,x,x
C[C@@H]1CN([C@H](C)CO)C(=O)c2cc(NC(=O)Nc3cccc4ccccc34)ccc2O[C@H]1CN(C)Cc1ccccc1,53.7,0.8,x,x,x,x
C[C@H](CO)N1C[C@H](C)[C@H](CN(C)S(=O)(=O)c2ccc(F)cc2)OCCCC[C@H](C)Oc2ccc(NC(=O)Nc3ccc(F)cc3)cc2C1=O,103.2*,-0.9,103.1*,67.9,17.8,45.3*
COc1ccc(CN(C)C[C@@H]2Oc3ccc(NC(=O)Nc4ccc(OC)cc4)cc3CC(=O)N([C@@H](C)CO)C[C@H]2C)cc1,69.8,-4.0,x,x,x,x
CN(C[C@@H]1[C@@H](c2ccccc2)[C@H](CO)N1Cc1ccccn1)S(C)(=O)=O,46.8,-3.1,x,x,x,x
C[C@@H]1CCCCO[C@@H](CN(C)Cc2ccc3c(c2)OCO3)[C@@H](C)CN([C@@H](C)CO)C(=O)c2cc(NC(=O)Nc3ccc(F)cc3)ccc2O1,97.8*,6.8,110.5*,81.4,-2.7,16.9
C[C@@H]1CN([C@@H](C)CO)C(=O)c2cc(NC(=O)Nc3ccc(C(F)(F)F)cc3)ccc2O[C@@H](C)CCCCO[C@H]1CN(C)C(=O)C1CCCCC1,119.0*,1.3,108.1*,111.0*,2.8,7.5
CO[C@@H]1CN(C)C(=O)c2ccc(NC(=O)C3CC3)cc2OC[C@H](C)N(C(=O)C2CCOCC2)C[C@H]1C,58.3,x,x,x,x,x
Cc1ccc(S(=O)(=O)N(C)C[C@H]2OCCCC[C@H](C)Oc3ccc(NS(=O)(=O)c4ccc(Cl)cc4)cc3C(=O)N([C@H](C)CO)C[C@H]2C)cc1,108.4*,4.7,96.9*,109.0*,-22.8,u
C[C@H](CO)N1C[C@H](C)[C@@H](CN(C)C(=O)Nc2ccc3c(c2)OCO3)Oc2c(NC(=O)Nc3ccc(F)cc3)cccc2C1=O,49.8,1.2,x,x,x,x
C[C@@H]1CN([C@H](C)CO)C(=O)c2cc(NS(=O)(=O)c3ccccc3)ccc2O[C@@H](C)CCCCO[C@@H]1CN(C)C(=O)NC1CCCCC1,90.1,9.2,x,x,x,x
O=C(NCCc1ccccc1)[C@@H]1[C@@H](CO)[C@@H]2Cn3c(cccc3=O)[C@H]1N2C(=O)C1CCC1,u,0.2,-15.0,11.2,-21.2,0.4
C[C@H]1CN([C@@H](C)CO)C(=O)c2cccc(NC(=O)C3CCOCC3)c2O[C@@H]1CN(C)Cc1ccc(Oc2ccccc2)cc1,75.3,-10.9,x,x,x,x
COc1ccc(C#Cc2ccc([C@@H]3[C@@H](CO)N4CCCCN(C(=O)Nc5ccccc5)C[C@@H]34)cc2)cc1,111.4*,6.3,83.2,92.8,31.0,102.4*
C/C=C/c1ccc2c(c1)O[C@H](CN(C)Cc1ccncc1)[C@@H](C)CN([C@H](C)CO)S2(=O)=O,107.9*,-5.3,97.3*,u,44.6*,73.6*
COc1cccc(S(=O)(=O)N(C)C[C@H]2Oc3cc(C#CCN(C)C)ccc3S(=O)(=O)N([C@@H](C)CO)C[C@H]2C)c1,57.4,11.3,x,x,x,x
C[C@H](CO)N1C[C@H](C)[C@H](CN(C)Cc2ccc3c(c2)OCO3)OCCCC[C@H](C)Oc2ccc(NC(=O)Nc3ccc(F)cc3)cc2C1=O,87.9,15.6,x,x,x,x
COc1ccc(NC(=O)N(C)C[C@H]2Oc3ccc(NC(=O)Nc4c(C)noc4C)cc3C(=O)N([C@@H](C)CO)C[C@@H]2C)cc1,11.0,2.4,x,x,x,x
SMILES,T cruzi growth-1,C diff HTS,T cruzi growth-2,T cruzi growth-3,3T3 cytotox,NIH3T3 tox 2
CC(C)NC(=O)N(C)C[C@@H]1OCCCC[C@H](C)Oc2ccc(NC(=O)C3CCCCC3)cc2C(=O)N([C@@H](C)CO)C[C@H]1C,-8.3,0.4,x,x,x,x
O=C(C[C@@H]1CC[C@@H](NC(=O)Cc2cccnc2)[C@@H](CO)O1)NCc1ccc2c(c1)OCO2,-36.6,x,x,x,x,x
COc1ccc(NC(=O)Nc2ccc3c(c2)C(=O)N([C@H](C)CO)C[C@H](C)[C@@H](CN(C)Cc2ccc4c(c2)OCO4)OCCCC[C@@H](C)O3)cc1,53.5,8.8,x,x,x,x
C[C@H](CO)N1C[C@H](C)[C@@H](CN(C)C(=O)Nc2ccc(C(F)(F)F)cc2)OCCCC[C@H](C)Oc2ccc(NC(=O)Nc3cccc4ccccc34)cc2C1=O,101.0*,-11.7,104.0*,94.5,9.4,17.6
Cn1cnc(S(=O)(=O)N2CCCCN3[C@@H](CO)[C@@H](c4ccc(-c5ccc(F)cc5)cc4)[C@@H]3C2)c1,26.9,-12.0,x,x,x,x
C[C@@H]1CN([C@H](C)CO)S(=O)(=O)c2ccc(C#Cc3ccncc3)cc2O[C@@H]1CN(C)C(=O)C1CC1,80.1,x,x,x,x,x
C[C@H](CO)N1C[C@H](C)[C@@H](CN(C)C(=O)Nc2ccc(F)cc2)Oc2ccc(NC(=O)CCN3CCOCC3)cc2CC1=O,14.1,-3.5,x,x,x,x
CN1C(=O)c2cc(NC(=O)c3cnccn3)ccc2OC[C@@H]2O[C@H](CC(=O)N[C@@H]3CCN(Cc4ccccc4)C3)CC[C@H]21,85.2,-2.3,x,x,x,x
COC(=O)C[C@@H]1CC[C@@H]2[C@@H](COc3ccc(NC(=O)Nc4ccccc4C)cc3C(=O)N2C)O1,-3.6,16.8,x,x,x,x
C[C@@H]1CN([C@@H](C)CO)C(=O)c2cccc(NC(=O)Nc3ccc4c(c3)OCO4)c2O[C@@H]1CN(C)Cc1ccc(C(=O)Nc2ccccc2N)cc1,95.4,x,x,x,x,x
C[C@H]1CN([C@@H](C)CO)C(=O)c2cc(NC(=O)Nc3cccc4ccccc34)ccc2O[C@@H]1CN(C)Cc1ccc(C(F)(F)F)cc1,87.0*,-2.7,108.8*,43.8,13.0,10.7
CC(C)NC(=O)Nc1ccc2c(c1)C(=O)N([C@@H](C)CO)C[C@H](C)[C@H](CN(C)C(=O)Nc1ccccc1)OCCCC[C@H](C)O2,100.3*,-3.4,80.3,49.9,13.3,-3.7
Cc1cc(C(=O)Nc2cccc3c2O[C@H](CN(C)Cc2ccc(Oc4ccccc4)cc2)[C@H](C)CN([C@@H](C)CO)C3=O)n(C)n1,-29.9,-5.8,x,x,x,x
COc1ccc(NC(=O)N(C)C[C@H]2OCCCC[C@@H](C)Oc3ccc(NC(=O)C4CCCCC4)cc3C(=O)N([C@@H](C)CO)C[C@H]2C)cc1,96.6*,-2.0,98.1*,39.5,-30.3,-21.5
COc1ccc(S(=O)(=O)Nc2ccc3c(c2)C(=O)N([C@@H](C)CO)C[C@H](C)[C@@H](CN(C)S(=O)(=O)c2ccccc2)O3)cc1,-50.3,-3.5,x,x,x,x
